hgDAF12 agonist – agonists of H. glycines DAF-12 nuclear receptor | HEK293 GAL4-hgDAF12 UAS-luciferase reporter, agonist luminescence; normalized to butyrate control | activation, % at 6.8 µM | actives 1.8% (n = 370,000);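 active = activation above a cutoff set at the mean of all screened compounds plus 3 SD, cut at about 10% in these data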;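 also: 0% = DMSO wells and 100% = sodium butyrate wells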
NF-kB expr up – raises NF-kB expression in human neuronal cells; fold change at 12.5 µM; actives 1.6% (n = 190,000); NF-kB reporter expression; active compounds read high; in the data active = fold change above about 3.3
APP 5'UTR act – activates APP 5'UTR luciferase reporter; SH-SY5Y APP 5'UTR luciferase reporter, luminescence; zero percent = DMSO vehicle wells; actives 1% (n = 190,000); activation, % at 2 µM;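 active = activation above a set limit, based on mean plus 3 SD of controls, cut at about 140% in these data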
hcDAF-12 act – activators of H. contortus DAF-12 nuclear receptor. AID 652067. activation, % at 6.8 µM. actives 1.4% (n = 370,000). HEK293 hcDAF-12 lit1-tk-luc reporter, luminescence; 0% DMSO, 100% Δ7-dafachronic acid;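 active = activation above the mean of all tested compounds plus 3 SD, cut at about 5.5% in these data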;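 also: 100% = response to 3 µM Δ7-dafachronic acid high control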
ssDAF12 agonist – activates DAF-12 receptor from parasite S. stercoralis; HEK293 ssDAF-12/GRIP1 lit1-tk-luc reporter, luminescence; % of 3 µM dafachronic acid response; activation, % at 6.8 µM; actives 1% (n = 370,000); AID 652126;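 active = activation above the mean over all tested compounds plus 3 SD, cut at about 0.9% in these data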;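 also: 0% = DMSO-only wells and 100% = 3 µM delta7-dafachronic acid wells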
* hit, by the source's call; / = no result given. Shown are actives, neighbours in structure and some others; about 3.4% of the full set was active somewhere.

SMILES | hgDAF12 agonist | NF-kB expr up | APP 5'UTR act | hcDAF-12 act | ssDAF12 agonist
Cc1cc2nc(-c3ccc(SCC(=O)Nc4ccc(S(=O)(=O)N5CCCC5)cc4)nc3)[nH]c2cc1C | 10 | 2.9 | 153* | 4 | 0
NC1=[N+](Cc2ccccc2)C(Cc2ccccc2)C2C(=C3CCCCC3n3c(=O)n(-c4ccccc4)c(=O)n32)N1 (centres undefined) | 3 | / | / | 0 | -1
CSc1ccc(/C=C(/NC(=O)c2ccc(C)cc2)C(=O)Nc2cccc(F)c2)cc1 | 5 | 1.2 | 11 | 6.3* | -1
Cc1cccnc1NC(=S)Nc1ccc(F)cc1F | 11* | 1.7 | 1 | 2 | -2
Nc1nc(-c2ccccc2)c(N=Nc2ccc(Cl)cc2)s1 | 0 | 1.2 | -10 | 3 | 1.2*
CCC[C@H]1[C@H](N)CC[C@@]23CCCN2C(=O)CCC[C@@H]13 | -3 | / | / | -2 | -1
CCCCn1c(O)c(/C=C2\C=Nc3ccccc32)c(=O)[nH]c1=O | 4 | / | / | 6.0* | 0
COC(=O)[C@]12C[C@H](CC(=O)N3CCCC3)C(=O)N(Cc3ccc(Cl)cc3Cl)C1=C[C@H](C1CCCC1)O[C@@H]2C | 5 | / | / | -1 | -1
COc1ccc(CNC(=O)CN(c2cccc([N+](=O)[O-])c2)S(C)(=O)=O)cc1 | 13* | 0.99 | -1 | 1 | 0
O=C1C(=O)N(Cc2ccc(-c3ccc(F)nc3)cc2)c2ccc(OC(F)(F)F)cc21 | -10 | / | / | 1 | -1
COc1ccc(/C=C/c2noc(-c3ccccc3O)n2)cc1 | 6 | 1 | 71 | 5 | 0
COC(=O)[C@]12C[C@H](CC(=O)NCCC(C)C)C(=O)N(Cc3ccc(Cl)cc3Cl)C1=C[C@H](C(C)(C)C)O[C@@H]2C | -1 | / | / | -1 | -1
COc1ccc(NC(=O)c2sc(SCc3ccccc3)nc2N)cc1 | 0 | 1 | 5 | -1 | -1
Oc1ccccc1C=NN=Cc1ccccc1Cl | 1 | / | / | 0 | 1
CCN(CC1CCCO1)C(=O)c1cc(COc2cc(C)c(Cl)c(C)c2)on1 (centres undefined) | 7 | / | / | 5 | 1.5*
Cc1ccc(N2C(=O)CC(c3c[nH]c4ccccc34)C2=O)cc1 (centres undefined) | 2 | 1.8 | 1 | 0 | -1
CSc1ccc(/C=C/C(=O)NC(=O)c2ccccc2O)cc1 | 13* | 3.7* | 89 | 4 | 0
Cc1ccc(NC(=O)Cc2c[nH]c3ccccc23)cc1S(=O)(=O)N1CCCCCC1 | 3 | 0.76 | 18 | 6.2* | -1
CCOc1ccc(C(=O)Nc2cc(NC(=O)c3ccc(OCC)c(Cl)c3)cc(C(=O)O)c2)cc1Cl | -1 | 3.7* | 13 | -2 | -1
N#CCC[C@H]1CC[C@]2(CCCN(c3ccccc3)C2)O1 | -1 | / | / | 2 | -1
COc1cccc(NC(=O)c2ccccc2Br)c1 | 11* | / | / | 1 | -1
S=C(c1ccc(-c2ccc(Cl)c(Cl)c2)o1)N1CCOCC1 | / | 5.3* | 134 | / | /
Cc1ccc(O)c(NC(=O)c2cc(-c3cccs3)on2)c1 | 11* | / | / | 2 | 0
CCOC(=O)C1=NOC(C(C)=O)(C(=O)N2CCOCC2)C1 (centres undefined) | -2 | / | / | -1 | 0
CCn1c(CNC(=O)Cc2ccc(OC)cc2)nnc1SCC(=O)NC1CCCCC1 | -1 | 1 | / | 0 | 1.0*
SMILES | hgDAF12 agonist | NF-kB expr up | APP 5'UTR act | hcDAF-12 act | ssDAF12 agonist
O=C1/C(=C/c2cccnc2)CCc2c1[nH]c1ccccc21 | 13* | / | 76 | 1 | -1
Cc1noc(C)c1-c1ccc(C(=O)NCc2ccco2)c2occc12 | -1 | / | / | 0 | 0
O=C(NCCc1c[nH]c2ccccc12)C(=O)NCC1OCCCN1S(=O)(=O)c1cccs1 (centres undefined) | -1 | 1.2 | 8 | 0 | 2.2*
COc1ccccc1NS(=O)(=O)c1cccs1 | 3 | 1.2 | 3 | 0 | -1
COc1ccc(NC(=O)c2cc(C(C)C)on2)c(OC)c1 | 8 | 2.6 | 53 | 6.4* | -1
O=C(C1CCCN(S(=O)(=O)c2ccccc2F)C1)N1CCN(Cc2ccccc2)CC1 (centres undefined) | 0 | / | / | -1 | -2
CC(=O)c1ccc2noc(-c3ccccc3)c2c1 | 0 | 1.2 | -10 | -2 | -2
CCOC(=O)N1CCN(C(=O)C[C@H]2C(=O)N(Cc3ccc(OC)cc3)C3=CCCC[C@@]32C(=O)OCC)CC1 | -2 | / | / | -3 | -1
Cn1c(-c2ccccc2F)cc2onc(-c3ccccc3)c2c1=O | 12* | / | / | 4 | 0
O=C(O)c1ccc(Sc2nnnn2-c2ccccc2)c([N+](=O)[O-])c1 | 0 | 0.99 | 5 | 0 | -1
CN(CCO)c1cccc2c1S(=O)(=O)N(Cc1cn(Cc3ccc(F)cc3)nn1)Cc1ccccc1O2 | -2 | / | / | -3 | -1
Cc1nc2c([nH]c3ccccc32)c(=O)n1N | 2 | 1.2 | 2 | 3 | 1.2*
Cc1cc(C)c2c(N)c3ccccc3nc2n1 | 11* | 1.3 | -11 | 18* | 4.0*
C[C@@H](O[Si](c1ccccc1)(c1ccccc1)C(C)(C)C)[C@H]1C(=O)N[C@H](Cc2cn(S(=O)(=O)c3ccccc3)c3ccccc23)C(=O)N1C | 1 | / | / | 0 | -2
CC(=O)NCCCNc1ccc([N+](=O)[O-])cc1 | 5 | 1.5 | -16 | 6.1* | -1
Cc1ccc(C(=O)NCC(=O)Nc2cc(C)ccn2)cc1 | 5 | / | / | 4 | 0
O=Cc1nc(Nc2cc(F)cc(F)c2)nc(NC2CCCC2)n1 | -2 | / | / | -1 | -2
O=C(Nc1ccc(Cl)c(Cl)c1)C1CCN(c2ncccn2)CC1 | 6 | / | / | -2 | -1
CCOc1cccc(/C=N/N=C/c2cccc(OCC)c2O)c1O | -2 | / | / | 2 | 0
Cc1ccc2nc(-c3ccccc3)c(Cc3cccc(Cl)c3)n2c1 | 7 | / | / | 1 | 0
CCC[C@H]1[C@@H](OC(=O)NCc2ccc(OC)c(OC)c2)CC[C@@]23CCCN2C(=O)CCC[C@@H]13 | 1 | / | / | 0 | -2
CN(c1ccc(OCC(=O)OCC(=O)NC2CCCC2)cc1)S(=O)(=O)c1ccc2ccccc2c1 | 1 | 1.4 | 7 | 3 | 1.2*
Cc1cc(C)nc(NC(=O)/C=C/c2ccc3c(c2)OCO3)c1 | 10 | 3.3* | 100 | 3 | 0
CCOC(=O)[C@]12CCCC3=C1N(CCC3)C(=O)[C@@H](CC(=O)NCc1ccccc1)C2 | 2 | / | / | -1 | -1
O=C(NNC(=S)Nc1ccccc1)c1cccs1 | 7 | 2.5 | 66 | 0 | -1
SMILES | hgDAF12 agonist | NF-kB expr up | APP 5'UTR act | hcDAF-12 act | ssDAF12 agonist
COC(=O)C1CCCN(C(=O)C(Cc2ccc3c(c2)OCO3)NC(C)=O)C1 (centres undefined) | 1 | / | / | 0 | -1
CCOC(=O)[C@@]12CN(C(=O)OC(C)(C)C)CC=C1N(Cc1ccc(OC)cc1)C(=O)[C@H]2CC(=O)NCC1CCCCC1 | 2 | / | / | -4 | -2
C/C(=C\C(=O)O)C(=O)Nc1nccs1 | 0 | 1 | -5 | -1 | -1
O=C(NC1CCCC1)C(C1CC1)n1c(C2CC2)nc2ccccc21 (centres undefined) | 5 | / | / | 1 | 1.6*
CC(=O)c1cccc(NC(=O)c2ccc3c(c2)CCCC3)c1 | 13* | / | / | 2 | -1
CC(=O)Nc1ccc(S(=O)(=O)NCC(=O)OCC(=O)N2CCc3ccccc32)cc1 | -1 | 1.1 | 14 | 5 | 0.9*
N/C(=N\OC(=O)Nc1ccc(Cl)cc1)c1ncc(C(F)(F)F)cc1Cl | 4 | 1.1 | 3 | 0 | 0

From PubChem BioAssay
